Bioassay records: PubChem, National Center for Advancing Translational Sciences (NCATS)
Compounds with a hit are over-represented: about 13% of the library has one in this group of screens.
Pf growth 48h = Primary qHTS for delayed death inhibitors of the malarial parasite plastid, 48 hour incubation. Potency, µM (top dose mostly 28.7 µM), usual class: inhibitors. actives 5.9% (n = 310,000). P. falciparum luciferase growth in erythrocytes, 48 h
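Growth was read as firefly luciferase luminescence after a 48 h, 37 C, 5% CO2 exposure of compounds to reporter-bearing P. falciparum cultures (0.1% parasitemia, 2% hematocrit final) in Albumax-supplemented RPMI 1640.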
Pf growth 96h = Primary qHTS for delayed death inhibitors of the malarial parasite plastid, 96 hour incubation; P. falciparum luciferase reporter growth, 96 h; Potency, µM (top dose mostly 28.7 µM), usual class: inhibitors; actives 6.9% (n = 320,000); AID 504834, 2011
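Cell-based qHTS: luciferase-tagged P. falciparum in erythrocytes (2% hematocrit, 0.05% parasitemia final) incubated with compounds for 96 hours, 37 C, 5% CO2; luciferase detection reagent then added and luminescence measured.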
HCMV antiviral = qHTS Assay for inhibitors of the human cytomegalovirus (HCMV); actives 4.5% (n = 410,000); activity change, negative = inhibition, % at 57.5 µM; HFF cells, HCMV-luciferase reporter, 72 h; active compounds read low; in the data active = activity change below about -60%; inconclusive = no clear call, values can overlap the other calls; inactive = above about -39%
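Steps: HFFs plated, 16 h 37C; compounds added; HCMV-luciferase added to MOI 1 PFU/cell; 72 h 37C; OneGlo reagent, 5 min room temperature; luminescence read, normalized to controls.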
HCV inhibitor = qHTS Assay for Inhibitors of Hepatitis C Virus (HCV); Huh7.5.1 HCVcc-Cre infection, luciferase reporter, 44 h; Potency, µM (top dose mostly 41.8 µM), usual class: inhibitors; actives 3.4% (n = 340,000); AID 651820, 2012
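Infectious HCVcc-Cre (~0.5 moi) was added to cells just after compound, with cells seeded 4 h earlier at 1,000 per well. Luciferase activity after 44 h culture reported infection; substrate was incubated 15 min at room temperature before reading.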
A number is an active result; n = inactive; u = inconclusive; x = no result shown; [ ] = dose if it differs, or a comment. Unless noted, calls follow the shape of the dose curve; as a rule, active = well fitted inhibition curve with a large enough effect; inconclusive = small, poorly fitted or top-dose-only effect, or another doubt; inactive = no such curve, though single readings can be large or run the other way.

SMILES	Pf growth 48h	Pf growth 96h	HCMV antiviral	HCV inhibitor
C/C(Cl)=C/Cn1c(=O)c2c(nc(Br)n2Cc2ccccc2)n(C)c1=O	u	u	n	u
COC1CCN(Cc2c(C(=O)N3C[C@@H](C)O[C@@H](C)C3)nc3ccc(Cl)cn23)CC1	n	n	n	n
CC(OC(=O)c1ccccc1)C(=O)NCc1ccco1 (stereo unspecified)	x	x	n	n
Cc1cc(C(=O)Cn2nnc(-c3ccc(Cl)cc3)n2)c(C)n1CC1CCCO1 (stereo unspecified)	n	n[5.75 µM]	u	7.94µM
Cc1ccc(C)c(N2CCN(C(=O)c3ccc4c(Cl)c5c(nc4c3)CCCC5)CC2)c1	x	x	n	x
CCCCn1c(SCC(=O)NCCCOC)nc2c(sc3ccccc32)c1=O	x	x	n	x
CCNc1nc(C)nc2c1oc1ccccc12	n	0.66µM	n	n
CN(C)c1ccc(C2/C(=C(/O)c3ccc(Br)cc3)C(=O)C(=O)N2C)cc1 (stereo unspecified)	x	5.9µM	n	n
COc1cccc2[nH]c(C(=O)NCC3CCCO3)cc12 (stereo unspecified)	n	n	n	n
COC(=O)c1c(NC(=O)CSc2ncnc3ccccc23)sc(C)c1C	x	x	n	18µM
CCOC(=O)N1CCN(c2nc3ccccn3c(=O)c2C=O)CC1	0.29µM	0.83µM	n	n
CCCCOC(=O)c1[nH]c2c(c1C)C(=O)CC(c1cc(OC)c(OC)c(OC)c1)C2 (stereo unspecified)	2.94µM	n	-63.0	2.51µM
O=c1c2c3nc4ccccc4nc3n(Cc3ccccc3)c2ncn1Cc1ccco1	10.4µM	x	n	u
COc1ccc(-c2cc(C(F)(F)F)nc(SCC(=O)NC(C)c3ccccc3)n2)cc1 (stereo unspecified)	x	x	n	x
Cc1ccc(-c2nnc(Nc3ccc(C(=O)N(C)C)cc3)c3ccccc23)cc1S(=O)(=O)NC(C)(C)CO	2.3µM	u	n	n
Cc1ccc(NC(=O)Cn2c(=O)n(Cc3nc(-c4ccccc4)no3)c(=O)c3cc4c(cc32)OCO4)cc1C	x	x	n	x
CCC(C(=O)Nc1cc(F)ccc1F)n1nc(C)c2c(C)n(-c3ccc(C)cc3)nc2c1=O (stereo unspecified)	u	8.3µM	-95	8.9µM
COC1=C(Nc2ccc(OC)cc2)C(=O)C(OC)=C(Nc2ccc(OC)cc2)C1=O	x	x	u	n
CCc1nc(N2CCN(C(=O)c3ccccc3)CC2)c(C#N)c2c1COC(C)(C)C2	9.3µM	u	-62	u
O=c1[nH]c(-c2ccccc2)ncc1OCc1ccccc1	x	x	-63	n
Nc1nc(-c2ccc(-c3ccccc3)cc2)cs1	n	n	n	10µM
Cc1nn2c(=O)cc(COC(=O)C(c3ccccc3)c3ccccc3)nc2s1	x	x	n	x
CCN(CC)P(=O)(Nc1ccc([N+](=O)[O-])cc1)c1c(C)nn(CCC#N)c1NC(=O)c1ccc(Cl)cc1Cl (stereo unspecified)	7.4µM	7.4µM	n	n
CC[C@]12c3[nH]c4ccccc4c3CCN1C(=O)C(CC(=O)NCc1ccco1)C[C@@H]2C(=O)N1CCN(C(=O)C2CC2)CC1 (stereo partly specified)	x	x	n	0.79µM
Cc1ccc(S(=O)(=O)N2CCC(C(=O)Nc3ccc(S(=O)(=O)N4CCCC4)cc3)CC2)cc1	13µM	4.7µM	n	n
SMILES	Pf growth 48h	Pf growth 96h	HCMV antiviral	HCV inhibitor
CC(C)NS(=O)(=O)c1cc(F)ccc1CN1C(=O)c2cccnc2C1=O	n	2.08µM	n	n
O=C1NC(=NCc2ccccc2)S/C1=C\c1ccccc1	u	u	-68	n
Cc1cccc(C)c1NC(=O)CSc1nc2ncccc2o1	x	x	n	x
CCOC(=O)c1ccc(NC(=O)c2csnn2)cc1	x	x	n	x
O=C(c1ccc2nc[nH]c2c1)N1CCN(c2cccc(Cl)c2)CC1	13µM	5.9µM	n	n
CCOc1ccccc1N1CCN(C(=O)c2ccccc2)CC1	n	n	n	n
Cc1cccc(C2c3[nH]c4ccccc4c3CCN2C(=O)c2ocnc2C)n1 (stereo unspecified)	n	u	n	n
CCC(Sc1nc2cc3c(cc2c(=O)n1CCCC(=O)NCc1ccc2c(c1)OCO2)OCO3)C(=O)NCCCOC (stereo unspecified)	x	x	n	x
Cc1ccc(N(C(=O)c2ccccc2Cl)C2=NC(C)CS2)c(C)c1 (stereo unspecified)	u	15µM	u	u
COc1cc(/C=N/Nc2ccccn2)ccc1O	n	n	n	n
Cc1cccc(CCNC(=O)c2cc3c(=O)n(C)c4ccccc4c3n2C)c1	x	x	n	x
CC(C)CC(=O)NC(=S)NNC(=O)c1ccc([N+](=O)[O-])cc1	u	u	n	n
